The campaign covered roughly 210,000 compounds. About 5,900 (2.8%) were called active. About 5% were inconclusive and are not listed. Shown is part of a subset that was picked to be rich in actives. Values without a mark were called inactive. Calls come from the whole dose curve; as a rule, active = well fitted activation curve with a large enough effect; inconclusive = small, poorly fitted or top-dose-only effect; inactive = no such curve, though single readings can be large or run the other way.
test: qHTS Assay for Enhancers of SMN2 Splice Variant Expression; conditions: HEK293 SMN2-luciferase splicing reporter, luminescence, 30-36 h; series mostly up to 46.1 µM; activity change, positive = activation: at the top concentration; note: nearly all actives have a fitted effect of over 55% in size; for activity change, positive = activation: % of control where 0% means no effect
Excerpt: NIH Chemical Genomics Center [NCGC] NIH Molecular Libraries Probe Production centers Network [MLPCN] MLPCN Grant: R03 MH084179-01 Assay Submitter (PI): Elliot Androphy NCGC Assay Overview: Spinal muscular atrophy (SMA) is caused by insufficient levels of the survival motor neuron protein SMN. The SMN locus on chromosome 5q13 contains two inverted copies of SMN called SMN1 and SMN2 which are 99% identical at the amino acid level. SMN1 is a fully functional protein and SMN2 skips exon 7 90% of the time. Skipping of exon 7 produces non-functional protein product. 10% of the SMN2 protein includes exon 7 and is fully functional. In the SMA disease state, mutations in the SMN1 locus are the cause of the disease state. Because only 10% of SMN2 is of the fully functional form, it is not sufficient to overcome the deficiency produced by the loss of the SMN1 product. A therapy that either increase the amount of SMN2 product made or to increase the inclusion of exon 7 has been proposed for the treatment of SMA. We have designed an assay to identify small molecules that can increase the amount of functional SMN2 product by appending a luciferase reporter gene after the native SMN2 gene, such that inclusion of exon 7 in the expressed product places the luciferase sequence in frame, thus generating functional luciferase enzyme.
NCGC Assay Protocol Summary: This screen utilizes a luciferase reporter gene assay, combining the promoter and splicing based cassettes in tandem with the major portion of the native SMN2 cDNA, and then transfected into HEK293 cells. Compounds that increase luciferase signal presumably enhance expression of the functional SMN2 splice variant. Passaging media contained DMEM w/ glutamax (+phenol red) 10% FCS, 1x pen/strep, 200 ug/ml hygro, 1x sodium pyruvate. Assay media contained DMEM w/ glutamax (-phenol red) 10% FCS, 1x pen strep, 1x pyruvate Sequence, Parameter, Value, Description (1) Cells, […], 2000 cells/well, 1536 TC treated White solid bottom plate (2) Time, 10-12 hours, 37C 5% CO2 (3) Compound, 23 nl, MLSMR Library (4) Control Compound, 23 nL, Sodium butyrate st 4.5mM (final) conc (5) Time, 30-36 hours, 37C 5% CO2 (6) Reagent, 3 ul, One Glo (TM) from Promega (7) Time, 5-15 minutes, Room temp (8) Detector, Viewlux: luminescent read, 60 second integration, high speed 2x binning Keywords: Spinal muscular atrophy, SMA, SMN2, high throughput screening, MLSMR, MLPCN, NIH Roadmap, qHTS and NCGC
Potency is the fitted concentration of half-maximal effect.

Compound | activity change, positive = activation [%] | Potency
COc1cccc(-c2nnc(SCC(=O)N3CCC(C)CC3)o2)c1 | 9.23 | 
O=C(O)c1cccc(N=NN2CCCCCC2)c1 |  | 0.631 µM (active)
O=C(Nc1ccc2oc(-c3ccccc3F)nc2c1)c1ccco1 |  | 11.2 µM (active)
Cc1ccc(Cn2c(CCCNC(=O)C3CCCCC3)nc3ccccc32)cc1 | -19.1 | 
COc1ccc(NC(=O)CCc2nnc3n(CC(C)C)c(=O)c4ccccc4n23)cc1OC | -12.1 | 
CCc1cc(C(N)=O)c(NC(=O)c2ccc(OC)cc2)s1 |  | 11.2 µM (active)
COc1ccc(-c2cc(-c3ccccc3)nc3c2COc2ccc(Cl)cc2-3)cc1 | 2.81 | 
CCOC(=O)c1cc(NC(=O)c2cccnc2)cc(C(=O)OCC)c1 | 12.2 | 
COc1ccc(-c2noc(CN(C)S(=O)(=O)c3ccc(C)cc3)n2)cc1 | -39.1 | 
Cn1nc(-c2ccccc2)c(-c2ccccc2)c(C(=O)Nc2ccc(S(N)(=O)=O)cc2)c1=O | 8.83 | 
Cc1cccc(NC(=O)CSc2nnc(-c3ccco3)o2)c1 | 13.2 | 
CCOC(=O)c1ccc(N2C(=O)c3n[nH]c(-c4ccco4)c3C2c2ccc(O)cc2)cc1 (stereo unspecified) | -28.6 | 
COc1ccc(C2NC(=O)N(C)C3=C2C(=O)N(c2ccc(C(=O)O)cc2)C3)cc1 (stereo unspecified) | -7.2 | 
CCc1ccc(S(=O)(=O)Nc2cc3c(C(=O)OCc4ccccc4)c(C)oc3c3ccccc23)cc1 | -8.12 | 
O=C(Nc1nncs1)c1ccccc1NS(=O)(=O)c1cccs1 | -4.37 | 
CCOc1ccc(CNC(=O)c2cccc(Nc3nc4ccccc4n4nnnc34)c2)cc1OC | -3.76 | 
Cc1ccc(NC(=S)NCc2ccccc2Cl)c(C)c1 | 12.2 | 
Cc1ccc(-n2nc(C)c(/C=N/NC(=O)c3cccs3)c2Cl)cc1 | 20.2 | 
COc1ccc(C(=O)NC(=S)Nc2ccc(N3CCCC3)cc2)cc1OC | -14.4 | 
COc1cc(NS(=O)(=O)c2cccs2)cc(OC)c1 | 3.39 | 
O=C(O)Cc1ccc(NC(=O)c2cccs2)cc1 | -4.84 | 
COc1ccc(-c2nc(CN3CCC(C(=O)NCCN(CC(C)C)CC(C)C)CC3)c(C)o2)cc1OC | 28.4 | 

Compound | activity change, positive = activation [%] | Potency
CC1=C(C(=O)OCC2CCCCC2)C(c2c(F)cccc2Cl)CC(=O)N1 (stereo unspecified) | -17.8 | 
C/C(=N/NC(=O)CCc1ccccc1)c1ccco1 | -2.85 | 
Cc1nc2cc(NCc3cccs3)ccc2n1C |  | 7.94 µM (active)
CSCc1ccc(C(=O)Nc2cc(C)cc(C)c2)cc1 |  | 12.6 µM (active)
Cc1ccc(Nc2c(-c3ccc(Cl)cc3)nc3sccn23)c(C)c1 | -10.5 | 
COc1cccc(NC(=O)CCNS(=O)(=O)c2ccc3c(c2)oc(=O)n3C)c1 | -7.42 | 
O=C(NC1=NCCS1)c1ccc(Cl)s1 |  | 15.8 µM (active)
O=C(Nc1ccc2oc(-c3ccc(O)c(Br)c3)nc2c1)c1cc2ccccc2o1 | 1.87 | 
CCCc1nnc(NC(=O)c2cc(OC)cc(OC)c2)s1 | 0.792 | 
O=C(Nc1cccc(S(=O)(=O)Nc2ccc(Cl)cc2)c1)c1ccc2c(c1)OCCO2 | -59.3 | 
Cc1cccc(OCC(=O)N(Cc2ccc(C(C)C)cc2)Cc2ccco2)c1C | 2.91 | 
CCOc1cc(NC(=O)c2ccccn2)c(OCC)cc1NC(=O)c1ccc(OC)cc1 | -2.18 | 
CCOC(=O)CSc1nc2ccc(C)cc2[nH]1 | -0.138 | 
Oc1ccccc1N1CCN(C(=S)NCc2ccccc2)CC1 | -7.35 | 
Nc1nc2c(ncn2[C@@H]2O[C@H](COP(=O)(O)OP(=O)(O)OP(=O)(O)O)[C@@H](O)C2O)c(=O)[nH]1 (stereo partly specified) | 1.43 | 
Cc1cccc(NC(=O)c2ccc3ccccc3n2)n1 |  | 12.6 µM (active)
COc1ccccc1Cc1nc(-c2ccc(C)cc2)no1 | -16.6 | 
CCOc1ccccc1N(C)C(=O)c1cc2c(s1)-c1ccccc1OC2 | -13.3 | 
O=C(NCc1ccccc1)c1cc(-c2cccc(Cl)c2)on1 | 0.862 | 
CC(C)CNC(=O)c1cc(-c2ccc(Br)cc2)on1 |  | 12.6 µM (active)
Cc1cc(C)c2oc(C(=O)Nc3c(C(=O)Nc4ccccc4)oc4ccccc34)cc(=O)c2c1 | -0.706 | 
CCc1ccccc1NC(=O)c1ccc2c(c1)CCN2S(C)(=O)=O | 6.29 | 

Compound | activity change, positive = activation [%] | Potency
CCCOC(=O)c1cc2ccccc2oc1=O | -9.46 | 
COc1ccccc1-c1cc2nc(C)c(CCC(=O)O)c(C)n2n1 | -22 | 
Cc1ccc(Cl)cc1NC(=O)C1CCCN(c2cnccn2)C1 (stereo unspecified) | 1.66 | 
Cc1cc(C)nc(N2CCC(C(=O)Nc3ccc4c(c3)OCCO4)CC2)n1 | -10 | 
CCOc1ccc2nc(C(=O)N3CCCC(C)C3)sc2c1 (stereo unspecified) |  | 2.82 µM (active)
CCS(=O)(=O)C1=NSC2=NC(=O)/C(=C\c3cc(C)n(-c4cccc(OC)c4)c3C)C(=N)N21 | 5.92 | 
CCc1ccccc1NC(=O)N1CCC2(CC1)Oc1ccccc1C(=O)N2Cc1ccccc1F | 2.64 | 
COc1ccc(-c2noc(-c3ccc(C)cc3)n2)cc1 |  | 17.8 µM (active)
COCC(=O)N1CCC2(CCCN(c3ccccc3)C2)CC1 | -3.22 | 
c1ccc(-c2[nH]ncc2-c2nc3ccccc3[nH]2)cc1 | 23.7 | 
O=C(NCc1ccccn1)c1c(O)c2c([nH]c1=O)CCCC2 | -17.7 | 
CNC(=S)N/N=C/c1ccc(OCc2ccccc2)c(Br)c1 | 3.28 | 
O=C(Nc1cc(C(F)(F)F)ccc1Cl)c1cc2nc(-c3ccc4c(c3)OCO4)cc(C(F)(F)F)n2n1 | -0.044 | 
COc1ccc(S(=O)(=O)NCCSc2nnnn2-c2ccccc2)cc1 | -43.5 | 
CSc1nc2ccc(NC(=O)c3c(F)cccc3F)cc2s1 |  | 12.6 µM (active)
Cc1cccc(CSc2nc3ccncc3n2CC(=O)N(C)C2CCCCC2)c1 | 3.04 | 
O=c1ccn([C@@H]2O[C@H](COP(=O)(O)OP(=O)(O)OP(=O)(O)O)[C@@H](O)[C@H]2O)c(=O)[nH]1 | -3.68 | 
O=C(Nc1cccc(NC(=O)c2ccc(Br)cc2)c1)c1ccccc1 | 1.19 | 
C/C(=N\NC(=O)c1nc(C)cc(C)n1)c1ccccc1 |  | 11.2 µM (active)
O=c1[nH]c2cc(Br)ccc2n2cccc12 | 22.8 | 
CCc1ccc(NC2Nc3cc(C)nn3S2)cc1 (stereo unspecified) |  | 11.2 µM (active)
COc1ccc(OCC(=O)NNC(=O)c2cccc(C)c2)cc1 | -31.7 | 

— PubChem BioAssay AID1458 (National Center for Advancing Translational Sciences (NCATS), 2008)
